Measurements taken from ChEMBL document CHEMBL3988442, “University of Dundee, Small-Polar-MMV Screening Library” (2021).
The whole screen tested about 48,000 compounds, of which about 13,000 (27%) showed an effect of 50% or more. This is one part of the list.

tested on: Wolbachia pipientis; assay: Anti-Wolbachia Cell-Based Screen; assay type: functional; design: scale not given: in the data most compounds retested in dose-response had high values; conditions: 5 µM

Compound | Percent Effect [%]
Cc1c(-c2cccs2)nn2c(O)c3c(nc12)CN(C(=O)C1CC1)C3 | 98.04
O=C(NCc1ccccc1)[C@@H]1Cc2[nH]cnc2CN1CC1CC1 | 2.59
NC(=O)CN1C(=O)CO[C@H]2CN(Cc3ccc(Cl)cc3)C[C@H]21 | -3.813
CC(C)(C)c1cc2ncn(CCCN3CCCCC3CO)c(=O)c2s1 (stereo not drawn) | 91.32
COCc1cccc(C(=O)N2CCCC2)c1 | -4.067
CCOC(=O)C(C)NC(=O)CCSc1ccc(F)cc1 (stereo not drawn) | 5.779
CN(C)C(=O)Cc1ccc(-c2cccc3c2CCNC3)cc1 | 105
Cc1nccn1-c1ccc(=O)n(CCNC(=O)c2c(F)cccc2Cl)n1 | 122.2
CCNC(=O)[C@@H]1C[C@H](N)CN1Cc1ccc(Sc2ccc(C)cc2)o1 | 11.39
O=C(NCc1ccco1)[C@@H]1CCO[C@@H]2CCN(c3ccncn3)C[C@H]21.O=C(O)C(F)(F)F | -22.24
Cc1nn(C)c(C)c1C1CCCN1c1ncnc2[nH]ccc12 (stereo not drawn) | 1.551
CC(=O)N1CCN(C(C)C)CC(COc2ccccc2)C1 (stereo not drawn) | 109.4
CCOc1ccc(CC(=O)N(CCC(=O)OC)CC2CCCO2)cc1 (stereo not drawn) | 5.007
Cc1ccsc1C(=O)N1C[C@@H](C(=O)O)[C@H](C(C)C)C1 | 117.1
COc1cc(CNC(=O)c2csc(Br)c2)ccn1 | 70.51
NC1(C(=O)NCC2CCCN(Cc3ccccc3F)C2)CCCC1 (stereo not drawn) | -12.52
CC(C)c1cc(C(=O)NCC2CCCN(C(C)C)C2)n(C)n1.Cl (stereo not drawn) | 153.6
CS(=O)(=O)CCN1C[C@H](NC(=O)c2cnc(O)cn2)[C@@H](C2CC2)C1 | 5.128
CCCNC(=O)CCC(=O)Nc1cc2sc(C)nc2cc1OC | 9.826
CC(C)CCN1CCc2c(C(=O)N(C)Cc3ccccn3)nn(C)c2C1.O=C(O)C(F)(F)F.O=C(O)C(F)(F)F.O=C(O)C(F)(F)F | 7.035
COc1cc(C)c(NC(=O)NCCn2cccc2)cc1OC | 2.296
C/C=C(/C)C(=O)NS(=O)(=O)c1ccc(Cl)cn1 | 2.315
O=C(NC1CCCC1)O[C@H]1COCCN(c2nc3ccccc3s2)C1 | 3.317
CNCc1ccc([C@@H]2CN(C(C)=O)C[C@H]2C(N)=O)cc1.Cl | 129.4
CCc1nc2n(n1)CC(NCc1ccnc(-c3ccccc3)n1)CC2 (stereo not drawn) | 7.748
CCc1ccccc1CNC(=O)CNCC(F)(F)F | -0.7333
O=C(NCCN1CCCCCC1=O)c1ccn(-c2ccc(F)cc2)n1 | 0.8221

Compound | Percent Effect [%]
CN1CC2(CCCN(C(=O)c3cnc4ccc(F)cc4c3O)C2)OC1=O (stereo not drawn) | -10.25
Cc1nnc(N2CCC(CN(C)C(C)C)CC2)c(C#N)c1C | 6.063
COCC1CN(Cc2cc(C)on2)Cc2cnn(C)c21.O=C(O)C(F)(F)F.O=C(O)C(F)(F)F (stereo not drawn) | -1.756
Cc1cc(C)n(CCCC(=O)N2CC[C@H]3NCCC[C@]3(CO)C2)n1 | -1.122
Cc1sc(-c2ccco2)nc1C(=O)NCC1CCOC1 (stereo not drawn) | 3.177
CC(C)Cc1ncc2c(n1)CN(c1nc(N(C)C)nc3c1CCCC3)C2 | 27.68
CC(c1ccco1)N(C)C(=O)NCCOc1ccc(C#N)cc1 (stereo not drawn) | 99.5
CCc1nc(C2CCCN2C(=O)c2ccc3c(c2)nnn3CC)no1 (stereo not drawn) | -4.092
CCOCCNC(=O)c1cccc(S(=O)(=O)NC[C@@H]2C[C@H](F)CN2)c1 | -1.824
Cc1nc[nH]c1CN(C)CC1CCCN(CCc2ccc(Cl)cc2)C1 (stereo not drawn) | -5.725
CCOC(=O)NCC(=O)Nc1nc2ccccc2n1C(C)(C)C | 17.02
Cc1nc(NCCSc2ccccn2)c2c(C)noc2n1 | 2.263
CC(C)N1C[C@H](O)C[C@H]1c1nc(-c2ccc(OC(F)(F)F)cc2)no1 | -2.832
CCc1nnc2n1CCN(Cc1csc(-c3ncccn3)n1)C2 | -18.32
O=C(O)C(F)(F)F.O=C1CCCN1Cc1nnc2n1CCCN(Cc1ccco1)C2 | 117.6
Cc1c[nH]c(CN(C)C(C(=O)O)c2c(F)cccc2OC(C)C)n1 (stereo not drawn) | 2.457
COc1ccc(N2CCN(C(=O)CCn3nnnc3C)CC2(C)C)cc1 | 5.117
CCNc1nc(C)c(C(=O)N(C)Cc2noc(C)n2)s1 | -18.27
CC(C)Oc1cccc(C(O)CNC(=O)CCc2ccncc2)c1 (stereo not drawn) | -6.251
CC(C)CCN1CCCC12Cc1ccccc1CNC2=O (stereo not drawn) | 106.1
CNC(=O)c1cnc(/C=C/c2cc(OC)c(OC)c(OC)c2)s1 | 2.96
Cc1nc(C)n(CC2CCCN(CC(=O)N3CCCC3)C2)n1 (stereo not drawn) | 118.1
Cc1cccc(S(=O)(=O)NCC2CCN(c3cnccn3)CC2)c1 | 113.6
COc1ccc(CN(C)[C@@H]2CN(C(=O)c3cccs3)C[C@H]2O)cc1 | -2.392
CCC(=O)NC(c1ccc(C)cc1)c1cccc(S(C)(=O)=O)c1 (stereo not drawn) | 96.25
CN(Cc1nncn1C)C(=O)c1cc(COc2ccccc2F)[nH]n1 | -12.02
